# Screening data (PubChem BioAssay)
# ASM inhibitor: blocks human secretory acid sphingomyelinase; placental ASM, HMU-PC fluorogenic substrate, 60 min; Potency, µM (top dose mostly 57.5 µM), for the others: at the highest dose activity change, negative = inhibition, most hits filed as inhibitors; 340,000 compounds, 0.006% hits; also: potency is read from the fitted curve at half-maximal effect
# Target sequence (P17405 47-631 limits assumed): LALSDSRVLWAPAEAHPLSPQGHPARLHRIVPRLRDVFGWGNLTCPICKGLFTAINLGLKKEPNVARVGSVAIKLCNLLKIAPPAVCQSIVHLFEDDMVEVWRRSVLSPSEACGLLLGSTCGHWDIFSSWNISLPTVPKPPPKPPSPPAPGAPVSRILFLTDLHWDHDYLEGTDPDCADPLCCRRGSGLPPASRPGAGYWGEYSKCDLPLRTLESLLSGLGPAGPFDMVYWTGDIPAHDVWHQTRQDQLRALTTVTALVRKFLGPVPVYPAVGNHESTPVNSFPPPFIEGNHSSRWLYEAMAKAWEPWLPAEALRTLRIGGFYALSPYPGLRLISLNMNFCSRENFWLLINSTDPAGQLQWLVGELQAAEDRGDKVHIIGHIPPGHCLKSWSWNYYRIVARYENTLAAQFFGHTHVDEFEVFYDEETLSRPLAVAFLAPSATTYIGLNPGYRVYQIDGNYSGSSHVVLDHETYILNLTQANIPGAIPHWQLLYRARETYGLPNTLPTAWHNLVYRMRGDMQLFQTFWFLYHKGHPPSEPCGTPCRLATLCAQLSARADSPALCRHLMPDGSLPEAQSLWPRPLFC
#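 HMU-PC0 cleavage (9 uM final) by human placental ASM, 60 min at 37 °C following 10 min compound exposure at RT; stopped at pH 10, fluorescence Ex 386/Em 447 nm.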
# PINK1 expr mod: modulators of PINK1 expression; PINK1 immunofluorescence, high-content cytometry, 24 h; Potency, µM (series often up to 76.6 µM), for the others: top-dose activation (PINK1 increase), hits mostly activators; 410,000 compounds, 0.2% hits; AID 624263; active = well fitted activation curve with a large enough effect; inconclusive = small, poorly fitted or top-dose-only effect; cell line not stated here; also: potency is read from the fitted curve at half-maximal effect; % of control where 0% means no effect; nearly all actives have a fitted effect of over 65% in size
#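 Stable cell line treated 24 h with compounds at 5 concentrations (CCCP controls), then fixed and immunostained for PINK1 plus nuclear and cell stains; PINK1 immunofluorescence quantified by laser-scanning microplate cytometry.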
# p53 reactivator: mutant p53 re-activation in reporter cells | H1299 p53-A138V BP100-luciferase reporter, luminescence, 24 h | Potency, µM (highest dose often 92.2 µM), for the others: at the highest dose activity change, positive = activation, hits mostly activators | 320,000 compounds, 0.063% hits | AID 504706; also: potency is read from the fitted curve at half-maximal effect; % of control where 0% means no effect; nearly all actives have a fitted effect of over 45% in size
#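 H1299 (p53-null), stable ts p53-A138V + BP100-Luc; 1000 cells/well, Opti-MEM/10% FBS; cpd 4 pt, 1:5; 24 h, 37 deg C, 5% CO2; detection reagent 10 min RT; luminescence.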
# 12-LOX inh: blocks human arachidonate 12S-lipoxygenase; P18054; purified 12hLO, xylenol orange hydroperoxide absorbance; Potency, µM (doses to about 108 µM), for the others: top-dose activity change, negative = inhibition, most hits filed as inhibitors; 580,000 compounds, 1.1% hits; AID 1671190; also: potency is read from the fitted curve at half-maximal effect; % is scaled to controls: 0 for no effect and ±100 for the full control effect
#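 Purified human 12hLO (150 nM final) in 25 mM Hepes, 0.01% Triton X-100, pH 7.0 was preincubated 15 min at room temperature with compound. Then 40 uM arachidonic acid was added, 30 min. Hydroperoxide was read by Fe-XO absorbance ratio 573/405 nm.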
# MmCpn inh: M. maripaludis TRiC chaperonin inhibition; purified Mm-Cpn ATPase, ADP Transcreener TR-FRET; Potency, µM (doses to about 76.9 µM), for inactives: at the highest dose activity, negative = inhibition, most hits filed as inhibitors; 330,000 compounds, 0.031% hits; AID 504842; also: potency is read from the fitted curve at half-maximal effect; % is scaled to controls: 0 for no effect and ±100 for the full control effect; nearly all actives have a fitted effect of over 80% in size
#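 Purified archaeal chaperonin (25 nM final) was preincubated with compound for 10 min at 37°C, then ATP (10 uM final) was added for 30 min at 37°C in Tris pH 7.4/KCl/MgCl2/DTT buffer. ADP was quantified by HTRF Transcreener TR-FRET.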
# CCT modulator: cytosolic chaperonin activity modulation. AID 651819. purified chaperonin ATPase assay, HTRF ADP detection, 30 min. activity change, % (no concentration beside the values), hits read low. 360,000 compounds, 0.3% hits; in the data active = activity change below about -30%; also: % is scaled to controls: 0 for no effect and ±100 for the full control effect
#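 TRiC at 40 or 20 nM final (batch-dependent) in 30 mM Tris pH 7.4, 100 mM KCl, 5 mM MgCl2, 1 mM DTT, with compound at single 76 uM and 10 uM ATP, 30 min at 37 deg C. ADP detected by HTRF Transcreener, 665/615 ratio.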
# Starred values were filed as active, the others as inactive; i = inactive; u = inconclusive; x = no result shown; ! = not confirmed by another sample; [ ] = dose if it differs, or a comment. Sampled rows, rich in hits. Any-hit rate of the full collection: about 1.4%. Unless noted, calls follow the shape of the dose curve; as a rule, active = well fitted curve in the direction sought with a large enough effect; inconclusive = small, poorly fitted or top-dose-only effect, or another doubt; inactive = no such curve, though single readings can be large; an effect the other way counts as inactive or inconclusive.
SMILES,ASM inhibitor,PINK1 expr mod,p53 reactivator,12-LOX inh,MmCpn inh,CCT modulator
Cc1ccc(Cl)cc1NC(=O)c1ccccc1-c1ccccc1,x,x,x,0%,x,x
O=C(Cc1ccc(F)cc1)N1CCOCC1,3%,2%,x,13%,0%,-3
COc1ccc(NC(=O)c2cc(C(C)C)on2)cc1OC,6%,5%[38.3 µM],-7%,11%,1%,-3
CN(C)c1ncc2nc(-c3cccs3)c(=O)n(-c3ccccc3)c2n1,x,40µM*,x,0%,x,x
C=CCOc1cccc(C2C(C(=O)c3ccco3)=C(O)C(=O)N2Cc2ccco2)c1 (centres undefined),-2%,2%,3%,45µM*,-11%,-8
O=C(CSCc1ccc(Cl)cc1)N/N=C/c1ccc(OCC(=O)Nc2ccccc2)cc1,-16%,7%,-4%,-2%,-2%,-53*
Cc1oc(-c2ccccc2F)nc1CN1CCC(C(=O)NCCC2=CCCCC2)CC1,1%,-3%,24%,0%,0%,-52*
CN1CC(=O)N(C2CCNCC2)Cc2c(NC3CCCCC3O)ncnc21 (centres undefined),x,x,x,11µM*,x,x
O=C(Nc1cccc2nsnc12)c1cccs1,61%,1%,u,-24%,-3%,0
CCn1cc(CNC(=O)Nc2ccc(Cl)cc2)c(C)n1,x,x,x,35%,x,x
COc1ccc(OC)c(C(c2nnnn2CCc2ccccc2)N2CCN(c3ccccc3)CC2)c1 (centres undefined),-2%,1%,3%,0%,-3%,-2
CCOc1ccc(NC(=S)Nc2cc(OC)c(Cl)cc2OC)cc1,-6%,4%,-2%,40µM*,1%,2
O=C(CCCN1C(=O)/C(=C\c2cccs2)SC1=S)Nc1ccc(O)cc1C(=O)O,8%,-2%,-16%,-23%,1%,-2
S=C(Nc1ccccn1)NC1CCCC1,-1%,3%,15%,45µM*,-1%,0
CC(=O)NCC1CCCN(Cc2ccc(-c3ccccc3C#N)o2)C1 (centres undefined),x,x,x,10%,x,x
CCc1ccc(C2c3c(-c4ccccc4)n[nH]c3C(=O)N2c2ccc(C(=O)O)cc2)cc1 (centres undefined),x,0%,x,40µM*,x,x
COC(=O)[C@]12CCC(C)(C)C[C@@H]1[C@@H]1C(=O)C=C3[C@@]4(C)C=C(C#N)C(=O)C(C)(C)[C@@H]4CC[C@@]3(C)[C@]1(C)CC2,x,x,x,9.7µM*,x,x
Cc1cc(O)c2c(c1O)C(=O)C(O)=C(O)C2=O,x,x,x,28µM*,x,x
S=C(NCCC(c1ccccc1)c1ccccc1)Nc1ccccc1,x,x,x,35µM*,x,x
CCOC(=O)c1cnc(NC2CCCC2)c2ccccc12,x,x,x,-8%,x,x
COc1ccc(C)cc1S(=O)(=O)N(CC(=O)NC1CCCC1)c1ccc(F)cc1,-1%,-1%,0%,1%,1%,-1
O=C(Cc1cccs1)N/N=C/C=C\c1ccco1,-4%,1%,14µM*,u,2%,1
CCCCCCC1C(C#N)=C(N)OC2=C1C(=O)CC(C)(C)C2 (centres undefined),-1%,6%,2%,-6%,-1%,-1
CN(C(=O)c1ccnc(-c2nnc3ccc(N4CCOCC4)nn23)c1)c1ccccc1,x,x,x,32µM*,x,x
O=C(NC(=S)NC1CCCCC1)c1ccccc1,-1%,9%,u,35µM*,2%,-3
SMILES,ASM inhibitor,PINK1 expr mod,p53 reactivator,12-LOX inh,MmCpn inh,CCT modulator
N#C/C(=C/C1=Cc2cc(Cl)ccc2OC1)c1nc2ccccc2[nH]1,x,x,x,16µM*,x,x
CCOC(=O)c1c(NC(=O)c2cccs2)sc2c1CCC2,43%,2%[38.3 µM],1%,-11%,u,-33*
Cc1nc2ccc(Cl)cc2cc1C(=O)N1CCN(CC(F)(F)F)CC1,x,x,x,-5%,x,x
Cc1nc(SCC(=O)N(Cc2ccc(F)cc2)C2CCCCC2)sc1CC(N)=O,x,x,x,26%,x,x
CCCCCc1cc(O)c2c(C)cc(=O)oc2c1,-2%,11µM*,-8%,u,-14%,1
COC(=O)C1=C(C)N(Cc2ccccc2)C(=S)NC1c1ccc(Cl)cc1 (centres undefined),x,x,x,35µM*,x,x
COc1ccc(Cl)cc1S(=O)(=O)N1CCC2(CCCNC2)C1 (centres undefined),x,x,x,34%,x,x
N#Cc1cccnc1NCCCNc1ccccn1,x,x,x,9%,x,x
Cc1ccccc1C1C2=C(Nc3[nH]n(-c4ccccc4)c(=O)c31)c1ccccc1C2=O (centres undefined),x,x,-6%,x,-3%,x
COc1ccc(-n2c(C)cc(C3=NNC(=NC4CC4)SC3)c2C)cc1,1%,32µM*,22%,u,-3%,-3
CC(C)Oc1ccc(OCCCN2CCCCCC2)cc1,3%,-3%,5%,0.45µM*,-1%,1
O=C(CSCc1ccc(Cl)cc1)Nc1cc([N+](=O)[O-])ccc1O,-1%,14µM*,3%,-9%,2%,-2
CC(=O)c1c(C)[nH]c(C(=O)OC(c2ccccc2)c2ccc(Cl)cc2)c1C (centres undefined),x,x,x,-51%,x,x
O=C(NCc1ccco1)c1ccc2c(c1)OCCO2,0%,0%,u,-28%,1%,-2
Cc1ccccc1OCCCOc1ccccc1/C=N/NC(=O)c1cccc(Cl)c1,x,x,x,12%,x,x
COC(=O)c1ccc(COC(=O)c2cc(-c3ccco3)nc3ccccc23)cc1,x,x,x,7.1µM*,x,x
Fc1ccc(CNC(=S)NCc2ccccc2)cc1,-1%,3%,1%,u,1%,-2
CCCC(=O)Nc1nc2ccc(OCC)cc2s1,-4%,1%,3.2µM*,-8%,0%,-1
COc1cc2c(cc1C1C(C#N)=C(N)OC3=C1C(=O)CC(C)(C)C3)OCO2 (centres undefined),-7%,0%,x,0%,0%,-6
CCOc1ccccc1/C=C/C(=O)c1ccc(Cl)cc1,-2%,-1%,17%,-2%,-1%,-1
CCCSc1ccc(C(=O)CCN(C)C)cc1,x,x,x,32µM*,x,x
Cc1ccc2c(c1)CCCN2C(=O)c1cccs1,-3%,1%[38.3 µM],7%,u,0%,-5
COc1ccc(NC(=S)NC(=O)/C=C/c2cccs2)cc1,-12%,5%,2%,-23%,4%,-4
O=C1Nc2cc(C(=O)N3CCN(c4ccccn4)CC3)ccc2S/C1=C\c1ccccc1,-16%,0%,7%,3%,1%,-42*
CC(O)(c1ccc(F)c(F)c1)c1nc(-c2csc3ccccc23)cs1 (centres undefined),x,18%,x,45µM*,x,0
O=C1NC2(CCN(CC3CCCC3)CC2)Oc2ccccc21,x,x,x,25µM*,x,x
O=C(CCCN1C(=O)/C(=C\c2ccco2)SC1=S)Nc1ccc(O)cc1C(=O)O,-4%,-1%,2%,28µM*,-2%,-2
